“And” between values parts separate entries of the source, which are not always exact repeats. Identical values can stand only once. The source made the active and inactive calls. The calls were made as follows: active = hit-call score of the fitted dose curve at least 0.9, where 1 is the maximum; inactive = score below 0.9.
experiment: ATG_TGFb_CIS: Attagene CIS-FACTORIAL HepG2 Assay for human Transforming Growth Factor (TGF) (AID 2282967); conditions: HepG2 Attagene CIS TGFb reporter, mRNA transcription; actives raise or lower the signal
Description: ATG_CIS is a cell-based, multiplexed-readout assay that uses HepG2, a human liver cell line, with measurements taken at 24 hours after chemical dosing in a 24-well plate.ATG_TGFb_CIS is one of 52 assay component(s) measured or calculated from the ATG_CIS assay. It is designed to make measurements of mRNA induction, a form of inducible reporter, as detected with fluorescence intensity signals by Reverse transcription polymerase chain reaction (RT-PCR) and Capillary electrophoresis technology.Data from the assay component ATG_TGFb_CIS was analyzed into 1 assay endpoint. This assay endpoint, ATG_TGFb_CIS, was analyzed with bidirectional fitting relative to DMSO as the negative control and baseline of activity. Using a type of inducible reporter, measures of mRNA for gain or loss-of-signal activity can be used to understand the reporter gene at the transcription factor-level as they relate to the gene TGFB1. Furthermore, this assay endpoint can be referred to as a primary readout, because this assay has produced multiple assay endpoints where this one serves a reporter gene function. To generalize the intended target to other relatable targets, this assay endpoint is annotated to the growth factor intended target family, where the subfamily is transforming growth factor beta.
Human liver HepG2 cells are transiently transfected with multiple reporter transcription units (MRTUs) in 6-well plates using FuGene 6 reagent (Roche; 3 ml FuGene/1 mg DNA). The MRTU constructs are regulated by a cis-regulating element (promoter). […] A major difference between the CIS and TRANS system is that in CIS activities of endogenous TFs are measured, whereas the TRANS assay evaluates changes in activities of exogenous, chimeric NR-Gal4 proteins. […] At the end of 24 hour incubation, total RNA was isolated using TriZol reagent (Invitrogen). The isolated RNA is then reverse-transcribed using oligo(dT) primer and Mo-MLV reverse transcriptase (Invitrogen) with DNAse I (Ambion) treatment for 30 min. The one-tenth of the produced cDNA was amplified by PCR using Taq DNA polymerase (Invitrogen) and two reporter sequence-specific primers. The PCR products were fluorescently labeled by primer extension with 6-arboxyfluorescein (6-FAM) 5'-labeled reporter sequence-specific primer (2 min at 95 C, 20 s at 68 C and 10 min at 72 C) and these products were digested with 5U of HpaI (New England Biolabs) for 2h at 37 C. The fragments were purified using Qiaquick PCR columns (Qiagen), analyzed on an ABI 3130xL genetic analyzer (Applied Biosystems) with peak positions identified by using a set of X-rhodamine (ROX)-labeled MapMarker1000 molecular weight standards (BioVentures). The raw capillary electrophoresis data was processed using Attagraph software (Attagene).

**Q.** For N#CCc1ccc(Cl)cc1, which outcome is on record?
**A.** Its outcome is “inactive”.

**Q.** For CCC(C)(C)c1ccc(O)c(C(C)(C)CC)c1, which outcome is on record?
**A.** Its outcome is “inactive”.

**Q.** With CN(CCCC(=O)c1cccnc1)N=O as the molecule, how does the outcome read?
**A.** Its outcome is “inactive”.

**Q.** Which outcome does the source give for CC(=O)[O][Hg][c]1ccccc1 here?
**A.** The outcome was “inactive”.

**Q.** With O=C(O)C(F)(F)C(F)(F)C(F)(F)C(F)(F)C(F)(F)C(F)(F)F as the molecule, how does the outcome read?
**A.** The outcome was “inactive”.

**Q.** Which outcome does the source give for O=P(O)(O)CN(CP(=O)(O)O)CP(=O)(O)O here?
**A.** Its outcome is “inactive”.

**Q.** For Cc1cc(=O)[nH]o1, which outcome is on record?
**A.** Its outcome is “inactive”.

**Q.** Which outcome does the source give for C[C@]12CC[C@H](O)CC1=CC[C@@H]1[C@@H]2CC[C@]2(C)C(=O)CC[C@@H]12 here?
**A.** The outcome was “inactive”.

**Q.** For NC(=O)O, which outcome is on record?
**A.** Its outcome is “inactive”.

**Q.** With O=C(CCl)CCl as the molecule, how does the outcome read?
**A.** The outcome was “inactive”.

**Q.** Which outcome does the source give for COC(=O)Cc1ccccc1 here?
**A.** The outcome was “inactive”.

**Q.** With N#Cc1ccccn1 as the molecule, how does the outcome read?
**A.** Its outcome is “inactive”.

**Q.** With ClCC(Cl)CCl as the molecule, how does the outcome read?
**A.** Its outcome is “inactive”.

**Q.** With CC(C)(OO)c1ccccc1 as the molecule, how does the outcome read?
**A.** Its outcome is “inactive”.

**Q.** For COc1cc2c(cc1OC)[C@@]13CCN4CC5=CCO[C@H]6CC(=O)N2[C@H]1[C@H]6[C@H]5C[C@H]43, which outcome is on record?
**A.** Its outcome is “inactive”.

**Q.** For Clc1ccc(C2(Cn3cncn3)CC(Br)CO2)c(Cl)c1 (stereo not given), which outcome is on record?
**A.** The outcome was “inactive”.

**Q.** Which outcome does the source give for Cc1ccc(N)cc1Cl here?
**A.** The outcome was “inactive”.

**Q.** With CC12CC1(C)C(=O)N(c1cc(Cl)cc(Cl)c1)C2=O (stereo not given) as the molecule, how does the outcome read?
**A.** Its outcome is “inactive”.

**Q.** With Cn1sc(Cl)cc1=O as the molecule, how does the outcome read?
**A.** Its outcome is “inactive”.

**Q.** For ClC1=C(Cl)[C@]2(Cl)[C@H]3[C@H]([C@H]4C=C[C@H]3C4)[C@@]1(Cl)C2(Cl)Cl, which outcome is on record?
**A.** Its outcome is “inactive”.

**Q.** Which outcome does the source give for CC(C)(C)c1cc(O)ccc1O here?
**A.** The outcome was “inactive”.

**Q.** For CCC(C)c1cccc(C(C)CC)c1O (stereo not given), which outcome is on record?
**A.** Its outcome is “inactive”.

**Q.** For CC(=[OH+])/C=C(/C)[O-].CC(=[OH+])/C=C(/C)[O-].CC(=[OH+])/C=C(/C)[O-].[Fe], which outcome is on record?
**A.** The outcome was “inactive”.

**Q.** Which outcome does the source give for Cc1ccccc1N here?
**A.** Its outcome is “inactive”.

**Q.** With O=C(O)C(F)(F)C(F)(F)C(F)(F)C(F)(F)C(F)(F)C(F)(F)C(F)(F)C(F)(F)C(F)(F)C(F)(F)F as the molecule, how does the AC50 read?
**A.** The AC50 was 105 µM (active) and 13.4 µM (active).

**Q.** Which outcome does the source give for CCc1ccccc1N here?
**A.** Its outcome is “inactive”.

**Q.** For CNC, which outcome is on record?
**A.** The outcome was “inactive”.

**Q.** For CC1(C)Cc2cccc(O)c2O1, which outcome is on record?
**A.** The outcome was “inactive”.

**Q.** Which outcome does the source give for Cc1cc(Cl)ccc1O[C@H](C)C(=O)O here?
**A.** The outcome was “inactive”.

**Q.** For CCOP(=S)(OCC)SCCS(=O)(=O)CC, which outcome is on record?
**A.** The outcome was “inactive”.

**Q.** Which outcome does the source give for CC(C)CCCCCCOC(=O)c1ccccc1C(=O)OCCCCCCC(C)C here?
**A.** Its outcome is “inactive”.

**Q.** With O=C(OC1CCCCC1)c1ccccc1C(=O)OC1CCCCC1 as the molecule, how does the AC50 read?
**A.** The AC50 was 62.1 µM (active).

**Q.** Which outcome does the source give for CC(=O)OC(c1ccccc1)C(Cl)(Cl)Cl (stereo not given) here?
**A.** The outcome was “inactive”.

**Q.** For CCSC(C)CC1CC(=O)C(C(CC)=NOC/C=C/Cl)=C(O)C1 (stereo not given), which outcome is on record?
**A.** The outcome was “inactive”.

**Q.** With CCCCCCCCSC(=O)Oc1cc(Cl)nnc1-c1ccccc1 as the molecule, how does the AC50 read?
**A.** The AC50 was 152 µM (active).

**Q.** For O=Cc1cccc(Oc2ccccc2)c1, which outcome is on record?
**A.** The outcome was “inactive”.

**Q.** For OCC(O)CCl (stereo not given), which outcome is on record?
**A.** Its outcome is “inactive”.

**Q.** With CCOC(=O)CP(=O)(OCC)OCC as the molecule, how does the outcome read?
**A.** The outcome was “inactive”.

**Q.** For CC(C#N)CCC#N (stereo not given), which outcome is on record?
**A.** Its outcome is “inactive”.

**Q.** For Clc1nc(Cl)nc(Cl)n1, which outcome is on record?
**A.** The outcome was “inactive”.
